The target in this test is T1, Rbm38-FF (Mus musculus, UniProt Q62176 1-237).
T1 sequence: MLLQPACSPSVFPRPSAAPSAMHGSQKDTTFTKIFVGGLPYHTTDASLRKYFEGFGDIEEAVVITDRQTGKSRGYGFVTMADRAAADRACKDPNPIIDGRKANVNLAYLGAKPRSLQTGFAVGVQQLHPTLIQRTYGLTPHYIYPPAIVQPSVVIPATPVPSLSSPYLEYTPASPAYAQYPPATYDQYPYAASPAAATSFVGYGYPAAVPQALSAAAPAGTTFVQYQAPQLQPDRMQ
Nature of the test: SELEX-Seq; 16 mM HEPES pH 7.9, 150 mM KCl, 2 mM MgCl2, 60 uM EDTA, 1 mM DTT, 6% glycerol, 0.01 ug/uL heparin, 0.15 mM PMSF, 0.2 U/uL SUPERase-In, room temperature, 30 min; high values mean tight binding. Particulars: protein: recombinant; tags: C-terminal 2xFLAG with TEV remnant (SBP removed by TEV cleavage); ssRNA.
Turning to AGUGUGU, the binding signal is 0.0103 fraction of reads. Regarding GAGUGUG, the binding signal is 0.00663 fraction of reads. As to GGUGUGU, the binding signal was 0.0109 fraction of reads. Regarding UGUUGUG, the binding signal was 0.00859 fraction of reads. For the sequence CGUGUGU, the binding signal was 0.01 fraction of reads. In the case of GUGUGCG, the binding signal is 0.00564 fraction of reads. On to UUGUGUU, for which the binding signal is 0.00601 fraction of reads. In the case of GUUGUGU, the binding signal was 0.00961 fraction of reads. With GUGUUUG the figure was 0.00702 fraction of reads.

GUGUGUC: the binding signal is 0.00739 fraction of reads.

Regarding UGUGGUG, the binding signal is 0.00628 fraction of reads.

With GUGUGUA, the binding signal was 0.00612 fraction of reads. Consider GGGUGUG, for which the binding signal was 0.0067 fraction of reads. With GUGCGUG, the binding signal was 0.0063 fraction of reads. Consider UGUGUUG, for which the binding signal is 0.00826 fraction of reads. On to GUGGUGU, for which the binding signal is 0.00782 fraction of reads. The figure for CGGUGUG is 0.00653 fraction of reads; for UGUGUGU it is 0.0159 fraction of reads. Turning to GUUUGUG, the binding signal was 0.00579 fraction of reads. Consider UGGUGUG, for which the binding signal is 0.00917 fraction of reads.

For the sequence UGCGUGU, the binding signal was 0.00637 fraction of reads. As for GUGUGGU, the binding signal was 0.00929 fraction of reads. As to CAGUGUG, the binding signal was 0.00615 fraction of reads.

On to GGUGUGG, for which the binding signal was 0.00694 fraction of reads. GUGUGUG: the binding signal is 0.016 fraction of reads. For the sequence UGUGUGG, the binding signal was 0.00894 fraction of reads. Consider AUGUGUG, for which the binding signal is 0.00771 fraction of reads. In the case of GCGUGUG, the binding signal was 0.00853 fraction of reads. In the case of GGCGUGU, the binding signal is 0.00692 fraction of reads. Consider UUUGUGU, for which the binding signal is 0.00629 fraction of reads. UGUGUUU: the binding signal is 0.00792 fraction of reads.

In the case of GUGUUGU, the binding signal is 0.00863 fraction of reads. In the case of GUGUGUU, the binding signal was 0.0136 fraction of reads. Regarding GUGUGGG, the binding signal is 0.00755 fraction of reads. With UUGUGUG the figure was 0.00989 fraction of reads; with UGUGUGC, 0.00732 fraction of reads.

For the origin of these results see PMC3820963, “The RNA Binding Protein RBM38 (RNPC1) Regulates Splicing during Late Erythroid Differentiation”.
